DNA FID counter: fluorescent intercalator displacement, NS3 helicase counter-screen. DNA fluorescent intercalator displacement, fluorescence. inhibition, % at 7.9 µM. 0.17% of 290,000 active; in the data active = inhibition above about 37%;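 note: 0% = vehicle and 100% = reference compound; higher means more ethidium bromide displaced from hairpin DNA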
MEKK3 PB1 HTS: MEKK3-MEK5 PB1 interaction, increase or decrease; binding response (% of control), % at 10 µM; bead-based flow cytometry, Alexa488-MEK5 binding to MEKK3; actives lie on both sides; 0 = blocked by unlabeled MEK5, 100 = vehicle; AID 1529; 1.4% of 290,000 active;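 active = binding response more than 3 SD above or below the average of its plate-row segment, actives on both sides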;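 note: Alexa488 bead fluorescence after subtracting the streptavidin-only scavenger bead signal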
Target sequence (Q99759 whole entry, looked up): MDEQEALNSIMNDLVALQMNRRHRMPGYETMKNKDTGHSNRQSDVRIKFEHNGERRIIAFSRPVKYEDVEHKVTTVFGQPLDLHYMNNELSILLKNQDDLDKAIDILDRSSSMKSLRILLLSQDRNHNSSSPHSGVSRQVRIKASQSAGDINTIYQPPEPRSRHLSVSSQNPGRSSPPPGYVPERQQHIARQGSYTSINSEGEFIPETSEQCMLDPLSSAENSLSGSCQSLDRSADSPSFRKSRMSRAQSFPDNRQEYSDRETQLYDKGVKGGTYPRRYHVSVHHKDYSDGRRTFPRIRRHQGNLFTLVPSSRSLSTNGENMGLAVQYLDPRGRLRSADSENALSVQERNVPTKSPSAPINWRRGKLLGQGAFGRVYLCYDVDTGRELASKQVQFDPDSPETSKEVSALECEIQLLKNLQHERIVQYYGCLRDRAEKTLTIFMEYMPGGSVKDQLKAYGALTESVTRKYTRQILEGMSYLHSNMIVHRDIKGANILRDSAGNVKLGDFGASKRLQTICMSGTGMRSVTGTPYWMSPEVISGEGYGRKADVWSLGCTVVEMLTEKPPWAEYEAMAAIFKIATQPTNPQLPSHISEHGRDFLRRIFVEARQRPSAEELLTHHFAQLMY
dFosB activator: activators of mouse delta FosB homodimer | P13346 | purified delta FosB, TAMRA-CDK5 oligo fluorescence polarization; percent of positive-control signal above neutral wells | activation, % at 25 µM | 0.99% of 340,000 active;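 active = mean activation above about 17%, with every replicate also reaching it, limit read from the data, passing the limit was not always enough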
MEKK2mut PB1 HTS: signal of MEK5 binding to mutant human MEKK2 PB1 domain | percent response, % at 10 µM | 0.35% of 290,000 active | bead flow cytometry, Alexa488-MEK5 binding to MEKK2 mutant; in the data active = percent response above about 24%, passing the limit was not always enough
MEKK2wt PB1 HTS: raises or lowers MEK5 binding to wildtype human MEKK2 PB1 domain; Q9Y2U5; bead flow cytometry, Alexa488-MEK5 binding to MEKK2 WT; actives lie on both sides; binding response (% of control), % at 10 µM; 1.1% of 290,000 active; in the data active = binding response below about 67% or above about 130%
MEKK2wt confirm: raises or lowers MEK5 binding to wildtype human MEKK2, retest | shares compounds with MEKK3 PB1 HTS | bead flow cytometry, Alexa488-MEK5 binding to MEKK2 WT; actives lie on both sides | binding response (% of control), % at 10 µM | 2.4% of 5,900 active; in the data active = binding response below about 16% or above about 210%; inactive = in between
MEKK2mut confirm: signal of MEK5 binding to mutant human MEKK2, retest. shares compounds with MEKK3 PB1 HTS. bead flow cytometry, Alexa488-MEK5 binding to MEKK2 mutant. percent response, % at 10 µM. 2% of 5,900 active. AID 1893; in the data active = percent response mostly above about 71%, no sharp cut-off; inactive = mostly below about 38%;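 note: higher means compound restores mutant binding toward wildtype level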
MEKK3-MEK5 inh: confirmation of inhibitors of MEK5 binding to human MEKK3. shares compounds with MEKK3 PB1 HTS. bead flow cytometry, Alexa488-MEK5 binding to MEKK3; active compounds read low. binding response (% of control), % at 10 µM. 1.8% of 5,900 active. AID 1894;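 active = binding response below 72% of control, or above a set upper limit, though filed actives all read lower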;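 note: 100% = DMSO only wells and 0% = binding blocked by excess unlabeled MEK5; lower values mean stronger disruption of MEK5 binding to MEKK3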
Numbers without * were called inactive; / = no result shown; [ ] = dose if it differs, or a comment. Most compounds without a hit are left out; they make up all but 2.9% or so of the library.

SMILES | DNA FID counter | MEKK3 PB1 HTS | dFosB activator | MEKK2mut PB1 HTS | MEKK2wt PB1 HTS | MEKK2wt confirm | MEKK2mut confirm | MEKK3-MEK5 inh
CC(=O)NCCNc1ccc([N+](=O)[O-])cn1 | -2.4 | 99.0 | -1.6 | -1.0 | 100.0 | / | / | /
O=C1C(=Cc2ccc(Br)o2)C(=O)c2ccccc21 | -14.3 | 138.0* | -12.9 | 0.0 | 98.0 | 105.0 | 1.0 | 106.0
COC(=O)c1c(C)oc(C)c1S(=O)(=O)Nc1ccccc1 | -9.0 | 132.0* | -6.4 | 24.0 | 130.0 | 98.0 | -2.0 | 102.0
Nc1nc(NCc2ccco2)nc(Nc2ccccc2)c1[N+](=O)[O-] | 5.9 | 98.0 | -0.5 | -3.0 | 95.0 | / | / | /
CC1Cc2ccccc2N1S(=O)(=O)c1cccs1 (configuration not stated) | -17.4 | 104.0 | 4.1 | 18.0 | 8.0*[inhibitor] | 87.0 | -12.0 | 91.0
OCCN1CCN(CCCN2c3ccccc3Sc3ccc(C(F)(F)F)cc32)CC1 | 24.2 | 114.0 | 3.7 | 19.0 | 175.0* | 132.0 | 17.0 | 108.0
CC(C)CC(N=Cc1c(O)c2ccccc2oc1=O)C(=O)O (configuration not stated) | -30.7 | 73.0*[inhibitor] | 2.7 | -2.0 | 93.0 | 100.0 | 0.0 | 104.0
O=C(Nc1cccc(-c2cccc(Cl)c2)c1)C1CCN(Cc2ccc(CO)o2)CC1 | 19.3 | 105.0 | 4.4 | 22.0 | 153.0* | 126.0 | 23.0 | 109.0
CN(C)c1ccc(/C=C2\SC(=O)N(CC(O)Cn3c4ccccc4c4ccccc43)C2=O)cc1 (configuration not stated) | -0.6 | 126.0 | -1.2 | 3.0 | 95.0 | / | / | /
COC(=O)CCC(=O)OC1(C)C(=O)C2=CN(CCCOC(C)C)C(c3ccc(OC)cc3)=CC2=C(Br)C1=O (configuration not stated) | / | 90.0 | -6.7 | 1.0 | -8.0*[inhibitor] | 95.0 | -4.0 | 93.0
Cc1ccc(N2C(=O)NC(NS(=O)(=O)c3ccccc3)(C(F)(F)F)C2=O)cc1C (configuration not stated) | -8.0 | 103.0 | 7.3 | 7.0 | 106.0 | / | / | /
O=[N+]([O-])c1ccc(NC2CCCCC2)nc1 | / | / | 2.0 | / | / | / | / | /
Cn1c(NNC(=O)c2c(F)cccc2F)cc(=O)n(C)c1=O | -0.5 | 101.0 | 5.9 | -4.0 | 100.0 | / | / | /
Cc1nc2sccn2c(=O)c1CCN1CCC(=C(c2ccc(F)cc2)c2ccc(F)cc2)CC1 | 16.5 | 86.0 | 7.2 | 12.0 | 146.0* | 136.0 | 20.0 | 107.0
Cc1cc(C(=O)OCC(=O)NC(C)c2ccccc2)c(C)o1 (configuration not stated) | -5.2 | 104.0 | -4.4 | -1.0 | 97.0 | / | / | /
COc1ccc(C(=O)Nc2cccc(-c3ccc4nncn4n3)c2)cc1OC | 2.8 | 112.0 | -8.3 | 0.0 | 111.0 | / | / | /
O=C1C(=O)N(O)C2CCCCC2N1O (configuration not stated) | 3.4 | 94.0 | -1.0 | 3.0 | 105.0 | / | / | /
Nc1ccc(-c2nc3ccccc3[nH]2)cc1 | 10.7 | 108.0 | 2.6 | 3.0 | 110.0 | / | / | /
CCOc1ccc(C(=O)NNC2CC(=O)N(CCc3ccccc3)C2=O)cc1OC (configuration not stated) | -25.9 | 0.0*[inhibitor] | -7.0 | -5.0 | 0.0*[inhibitor] | 102.0 | 0.0 | 104.0
O=C(N/N=C/C=C\c1ccco1)c1ccccn1 | -17.2 | 112.0 | -10.7 | 4.0 | 104.0 | / | / | /
Cc1cc(C)cc(NC(=S)Nc2cccc3cnccc23)c1 | 2.7 | 107.0 | 4.5 | 7.0 | 140.0* | 107.0 | 3.0 | 103.0
Cc1cc(C)nc(SCC(=O)NCc2ccco2)n1 | -13.6 | 104.0 | 8.8 | 19.0 | 104.0 | / | / | /
Cc1ccc(-c2nn(-c3ccccc3)cc2CO)cc1 | -16.8 | 107.0 | -9.4 | 11.0 | 110.0 | / | / | /
Cc1c(NC(=O)c2ccc3c(c2)OCO3)cccc1-c1nc2ccccc2o1 | -18.6 | 131.0* | -10.9 | 4.0 | 113.0 | 108.0 | 13.0 | 111.0
COc1ccc(C[C@H]2CN3C(=NC[C@@H]3C(C)C)N2CCNC(=O)c2ccc(C)c(Br)c2)cc1 | 34.4 | 103.0 | 4.6 | 32.0 | 154.0* | 157.0 | 66.0 | 110.0
SMILES | DNA FID counter | MEKK3 PB1 HTS | dFosB activator | MEKK2mut PB1 HTS | MEKK2wt PB1 HTS | MEKK2wt confirm | MEKK2mut confirm | MEKK3-MEK5 inh
COCCNC(=O)CN(C(=O)CCC(=O)Nc1ccccn1)c1ccccc1F | -9.1 | 70.0*[inhibitor] | -0.2 | -1.0 | 86.0 | 103.0 | 4.0 | 100.0
CCCN(Cc1cc2cc(C)ccc2[nH]c1=O)C(=O)c1cccc([N+](=O)[O-])c1 | -4.8 | 130.0* | -3.2 | 24.0 | 127.0 | 102.0 | -11.0 | 94.0
COC(=O)c1ccc(N(C(=O)CNC(=O)c2ccco2)C(C(=O)NCC2CCCO2)c2ccc(OC)c(OC)c2)cc1 (configuration not stated) | -31.1 | 103.0 | -5.0 | -2.0 | 98.0 | / | / | /
COc1ccccc1C(=O)NC(CCSC)C(=O)OCC(=O)N1CCN(S(=O)(=O)c2ccc(C)cc2)CC1 (configuration not stated) | / | / | -6.2 | / | / | / | / | /
O=C1c2cccc3cccc(c23)C(=O)N1CC1CCCO1 (configuration not stated) | -5.4 | 97.0 | 4.2 | 2.0 | 95.0 | / | / | /
CCc1cc2cc(C(=O)N3CCN(Cc4ccccc4)CC3)sc2s1 | -13.4 | 77.0*[inhibitor] | -3.2 | -13.0 | 91.0 | 89.0 | -11.0 | 85.0
CC(C)(C)c1ccc(C(=O)OCC(=O)Nc2sc3c(c2C#N)CCC3)cc1 | -5.4 | 132.0* | 0.3 | 1.0 | 106.0 | 76.0 | -19.0 | 74.0
CCCc1nc(SCC(=O)Nc2nnc(CC)s2)c2c(C)c(C)sc2n1 | -3.0 | 122.0* | 5.8 | 9.0 | 115.0 | 99.0 | 3.0 | 100.0
CC12CCC(C(=O)N3CCC(Cc4ccccc4)CC3)(C(=O)C1=O)C2(C)C (configuration not stated) | -8.0 | 77.0 | -13.5 | -19.0 | 74.0 | / | / | /
NC1=NN=C(c2ccc3c(c2)OCCO3)CS1 | -8.8 | 1.0*[inhibitor] | -2.6 | -84.0 | 1.0*[inhibitor] | 94.0 | -8.0 | 96.0
CC(C)(C)NC(=O)c1oc2ccccc2c1COc1ccccc1 | -16.2 | 69.0*[inhibitor] | -4.1 | -1.0 | 102.0 | 103.0 | -12.0 | 97.0
CC(=O)c1c(C)[nH]c(C(=O)CSc2nnc(-c3ccco3)o2)c1C | -11.9 | 152.0* | -11.0 | 7.0 | 127.0 | 97.0 | -6.0 | 100.0
O=C(OCc1nnc(-c2ccccc2)o1)c1ccc(S(=O)(=O)NCc2ccco2)cc1 | -26.5 | 108.0 | -3.6 | 10.0 | 107.0 | / | / | /
CCCCCCN(C(=O)CCl)c1ccccc1 | -8.2 | 41.0*[inhibitor] | -5.5 | -44.0 | 48.0 | 94.0 | -3.0 | 99.0
CC(=O)c1cn(CC(=O)Nc2ccccc2F)c2ccccc12 | -1.5 | 101.0 | -1.2 | -1.0 | 103.0 | / | / | /
Cc1ccc(/C=N/Nc2cc(C)nc(NCc3ccccc3)n2)cc1 | 7.8 | 108.0 | 54.6* | 63.0* | 199.0* | 150.0 | 25.0 | 104.0

Compound activity as filed in PubChem.
